Here are results for 43 sequences from the supplement of paper PMC3545927.

This assay deals with furin, P09958. The assay is described as follows: furin cleavage Z-score vs untreated control; higher = more cleavage, active = 3.5 or more, inactive = 1 or less, 8 variable residues between constant flanks. The procedure:
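Multiplexed peptide-cDNA fusion cleavage assay. 8-mer variable peptides flanked by constant Cys-Ala (N-term) and Ala-Gly-Asn-Ala-Ser-Ala-Ser-Ala (C-term) and conjugated to a cDNA oligonucleotide were bead-immobilised via the N-terminus. They were treated with purified furin at a 1:10 enzyme:substrate ratio in 50 mM HEPES pH 7.5, 1 mM CaCl2, 100 mM NaCl for 7.5, 15 or 30 min. Released cDNA was counted by next-generation sequencing, and log counts versus no-furin controls were lowess-adjusted and converted to robust Z-scores.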

The other results are listed elsewhere or left out. No count for the full screen is at hand.

furin, P09958, sequence (P09958 whole entry, the tested form may be a part): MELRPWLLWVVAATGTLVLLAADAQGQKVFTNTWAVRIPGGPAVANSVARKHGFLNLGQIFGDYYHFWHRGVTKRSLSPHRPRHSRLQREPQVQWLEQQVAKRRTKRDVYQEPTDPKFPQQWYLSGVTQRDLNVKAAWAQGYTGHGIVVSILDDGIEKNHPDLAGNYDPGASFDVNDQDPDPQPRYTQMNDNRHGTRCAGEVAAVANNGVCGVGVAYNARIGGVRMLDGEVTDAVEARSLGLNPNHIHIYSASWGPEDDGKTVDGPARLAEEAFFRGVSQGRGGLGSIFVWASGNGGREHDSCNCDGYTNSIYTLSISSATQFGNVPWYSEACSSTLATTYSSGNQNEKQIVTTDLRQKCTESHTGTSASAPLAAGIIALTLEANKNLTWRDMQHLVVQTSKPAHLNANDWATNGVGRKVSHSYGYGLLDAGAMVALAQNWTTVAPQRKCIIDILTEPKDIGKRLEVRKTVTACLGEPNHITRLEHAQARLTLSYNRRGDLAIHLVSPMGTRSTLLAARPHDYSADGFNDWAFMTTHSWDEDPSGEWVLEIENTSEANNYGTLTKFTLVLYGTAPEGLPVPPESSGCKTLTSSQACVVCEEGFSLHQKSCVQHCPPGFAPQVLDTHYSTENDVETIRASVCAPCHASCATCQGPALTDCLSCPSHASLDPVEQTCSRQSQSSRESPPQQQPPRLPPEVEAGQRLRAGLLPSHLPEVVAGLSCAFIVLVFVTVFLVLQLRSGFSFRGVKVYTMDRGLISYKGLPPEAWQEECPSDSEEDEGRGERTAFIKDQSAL

B1: HC844 (peptide)
chain: CALSTTGEIPAGNASASA
On to B1, for which the “furin cleavage Z-score” value was 0.383 (inactive) (7.5 min), -0.16 (inactive) (15 min) and 0.771 (inactive) (30 min).

B2: FS-2402 (peptide)
chain: CARRKRKSQRAGNASASA
Regarding B2, the “furin cleavage Z-score” value is 1.07 (7.5 min), 2.8 (15 min) and 3.58 (active) (30 min).

B3: FS-2516 (peptide)
chain: CARRKRRQTGAGNASASA
Consider B3, for which the “furin cleavage Z-score” value is 8.82 (active) (7.5 min), 9.35 (active) (15 min) and 7.88 (active) (30 min).

B4: FS-2457 (peptide)
chain: CARSCRILHKAGNASASA
As for B4, the “furin cleavage Z-score” value (7.5 min) was 0.718 (inactive), the “furin cleavage Z-score” value (15 min) is 0.25 (inactive) and the “furin cleavage Z-score” value (30 min) was 0.502 (inactive).

B5: FS-3054 (peptide)
chain: CARRKRLRHRAGNASASA
In the case of B5, the “furin cleavage Z-score” value (7.5 min) is -0.105 (inactive), the “furin cleavage Z-score” value (15 min) is -0.397 (inactive) and the “furin cleavage Z-score” value (30 min) is -1.97 (inactive).

B6: FS-1969 (peptide)
chain: CARRKRRHHKAGNASASA
As to B6, the “furin cleavage Z-score” value (7.5 min) is 1.16, the “furin cleavage Z-score” value (15 min) is 4.53 (active) and the “furin cleavage Z-score” value (30 min) was 5.66 (active).

B7: FS-2067 (peptide)
chain: CARRKRAGGGAGNASASA
With B7, the “furin cleavage Z-score” value is, setting by setting: (7.5 min) 4.24 (active); (15 min) 4.92 (active); (30 min) 5.33 (active).

B8: FS-1918 (peptide)
chain: CARRKRFPGKAGNASASA
As to B8, the “furin cleavage Z-score” value (7.5 min) is 0.56 (inactive), the “furin cleavage Z-score” value (15 min) stood at 2.63 and the “furin cleavage Z-score” value (30 min) came to 3.28.

B9: FS-2228 (peptide)
chain: CARRKRIVGGAGNASASA
Consider B9, for which the “furin cleavage Z-score” value is 0.169 (inactive) (7.5 min), 1.22 (15 min) and 2.08 (30 min).

B10: HC2275 (peptide)
chain: CAHLEVVTSTAGNASASA
Take B10: the “furin cleavage Z-score” value (7.5 min) is -0.0236 (inactive), the “furin cleavage Z-score” value (15 min) was -0.0472 (inactive) and the “furin cleavage Z-score” value (30 min) was -0.103 (inactive).

B11: HC2470 (peptide)
chain: CAVTPCSAHLAGNASASA
As for B11, the “furin cleavage Z-score” value (7.5 min) was -2.91 (inactive), the “furin cleavage Z-score” value (15 min) was -0.94 (inactive) and the “furin cleavage Z-score” value (30 min) is -1.39 (inactive).

B12: HC683 (peptide)
chain: CATSLTGRDKAGNASASA
With B12, the “furin cleavage Z-score” value was 0.711 (inactive) (7.5 min), 0.726 (inactive) (15 min) and 0.633 (inactive) (30 min).

B13: HC1950 (peptide)
chain: CAVCTTPCSGAGNASASA
For B13, the “furin cleavage Z-score” value runs as follows: (7.5 min) -1.68 (inactive); (15 min) 1.7; (30 min) 0.388 (inactive).

B14: HC820 (peptide)
chain: CAHSTDATSIAGNASASA
For B14, the “furin cleavage Z-score” value was 0.202 (inactive) (7.5 min), -1.29 (inactive) (15 min) and 0.297 (inactive) (30 min).

B15: HC896 (peptide)
chain: CATIETITLPAGNASASA
In the case of B15, the “furin cleavage Z-score” value (7.5 min) is -1.51 (inactive), the “furin cleavage Z-score” value (15 min) was 0.877 (inactive) and the “furin cleavage Z-score” value (30 min) is -0.833 (inactive).

B16: HC1707 (peptide)
chain: CAMEFCSQHLAGNASASA
As for B16, the “furin cleavage Z-score” value is, setting by setting: (7.5 min) 0.147 (inactive); (15 min) 0.288 (inactive); (30 min) -0.0248 (inactive).

B17: HC3 (peptide)
chain: CAMEEVSQHLAGNASASA
In the case of B17, the “furin cleavage Z-score” value is, setting by setting: (7.5 min) 0.556 (inactive); (15 min) 1.13; (30 min) 2.1.

B18: FS-3204 (peptide)
chain: CARRKRQVYGAGNASASA
Consider B18, for which the “furin cleavage Z-score” value is 6.12 (active) (7.5 min), 7.43 (active) (15 min) and 7.08 (active) (30 min).

B19: FS-2370 (peptide)
chain: CARRKRQVRRAGNASASA
B19: the “furin cleavage Z-score” value by setting is: (7.5 min) 6.85 (active); (15 min) 8.4 (active); (30 min) 6.39 (active).

B20: FS-2300 (peptide)
chain: CARRVRDKDGAGNASASA
Turning to B20, the “furin cleavage Z-score” value by setting is: (7.5 min) 0.77 (inactive); (15 min) 1.62; (30 min) 2.04.

B21: FS-3052 (peptide)
chain: CARRKRDLDGAGNASASA
Turning to B21, the “furin cleavage Z-score” value reads like this: (7.5 min) 11.5 (active); (15 min) 11.4 (active); (30 min) 8.25 (active).

B22: FS-1775 (peptide)
chain: CARRKKSQDGAGNASASA
Take B22: the “furin cleavage Z-score” value (7.5 min) is 0.168 (inactive), the “furin cleavage Z-score” value (15 min) is -0.316 (inactive) and the “furin cleavage Z-score” value (30 min) is 0.531 (inactive).

B23: FS-3055 (peptide)
chain: CARRKRQIYGAGNASASA
On to B23, for which the “furin cleavage Z-score” value (7.5 min) was 2.2, the “furin cleavage Z-score” value (15 min) is 5.1 (active) and the “furin cleavage Z-score” value (30 min) is 6.81 (active).

B24: HC2516 (peptide)
chain: CASTGCSAHLAGNASASA
For B24, the “furin cleavage Z-score” value reads like this: (7.5 min) -1.2 (inactive); (15 min) 0.402 (inactive); (30 min) -0.12 (inactive).

B25: FS-568 (peptide)
chain: CATNLRIKRDAGNASASA
On to B25, for which the “furin cleavage Z-score” value (7.5 min) is 14.5 (active), the “furin cleavage Z-score” value (15 min) was 15.3 (active) and the “furin cleavage Z-score” value (30 min) was 10.7 (active).

B26: FS-525 (peptide)
chain: CAFNLRMKRDAGNASASA
For B26, the “furin cleavage Z-score” value reads like this: (7.5 min) 14.3 (active); (15 min) 12.3 (active); (30 min) 10.8 (active).

B27: HC2430 (peptide)
chain: CAVREVPCHRAGNASASA
On to B27, for which the “furin cleavage Z-score” value by setting is: (7.5 min) -1.53 (inactive); (15 min) -1.03 (inactive); (30 min) -0.128 (inactive).

B28: FS-1596 (peptide)
chain: CAKRWRRGRAAGNASASA
As for B28, the “furin cleavage Z-score” value reads like this: (7.5 min) 6.85 (active); (15 min) 6.38 (active); (30 min) 4.94 (active).

B29: FS-452 (peptide)
chain: CAKPGRRGRAAGNASASA
On to B29, for which the “furin cleavage Z-score” value reads like this: (7.5 min) 6.38 (active); (15 min) 5.76 (active); (30 min) 4.89 (active).

B30: FS-3259 (peptide)
chain: CARPGRRVCAAGNASASA
Take B30: the “furin cleavage Z-score” value (7.5 min) is -0.847 (inactive), the “furin cleavage Z-score” value (15 min) was -1.4 (inactive) and the “furin cleavage Z-score” value (30 min) was -1.34 (inactive).

B31: FS-492 (peptide)
chain: CARPGRRGRPAGNASASA
For B31, the “furin cleavage Z-score” value is, setting by setting: (7.5 min) -0.496 (inactive); (15 min) -1.23 (inactive); (30 min) -0.0754 (inactive).

B32: HC1799 (peptide)
chain: CAPEMEECSQAGNASASA
B32: the “furin cleavage Z-score” value reads like this: (7.5 min) 0.387 (inactive); (15 min) 0.44 (inactive); (30 min) 0.854 (inactive).

B33: FS-2550 (peptide)
chain: CARERRRAAKAGNASASA
As to B33, the “furin cleavage Z-score” value runs as follows: (7.5 min) 0.778 (inactive); (15 min) 0.314 (inactive); (30 min) 1.46.

B34: FS-3177 (peptide)
chain: CARYKRKSDEAGNASASA
Take B34: the “furin cleavage Z-score” value was 5.32 (active) (7.5 min), 5.6 (active) (15 min) and 5.8 (active) (30 min).

B35: FS-3135 (peptide)
chain: CARYKKAVFRAGNASASA
Consider B35, for which the “furin cleavage Z-score” value (7.5 min) came to 2, the “furin cleavage Z-score” value (15 min) was 0.2 (inactive) and the “furin cleavage Z-score” value (30 min) was determined as 2.99.

B36: FU3 (peptide)
chain: CARERREVVRAGNASASA
On to B36, for which the “furin cleavage Z-score” value is, setting by setting: (7.5 min) 10.2 (active); (15 min) 11.3 (active); (30 min) 10.9 (active).

B37: FS-1979 (peptide)
chain: CARYKRKMTQAGNASASA
As for B37, the “furin cleavage Z-score” value is -0.853 (inactive) (7.5 min), -0.612 (inactive) (15 min) and -0.101 (inactive) (30 min).

B38: FS-2010 (peptide)
chain: CARERRWDRGAGNASASA
For the sequence B38, the “furin cleavage Z-score” value reads like this: (7.5 min) -1.3 (inactive); (15 min) -0.408 (inactive); (30 min) 1.72.

B39: FS-2486 (peptide)
chain: CARERRDSGVAGNASASA
Regarding B39, the “furin cleavage Z-score” value by setting is: (7.5 min) -0.528 (inactive); (15 min) -0.224 (inactive); (30 min) 0.24 (inactive).

B40: FS-2223 (peptide)
chain: CARNVRFSDEAGNASASA
Consider B40, for which the “furin cleavage Z-score” value was 0.545 (inactive) (7.5 min), -0.141 (inactive) (15 min) and -1.68 (inactive) (30 min).

B41: FS-2537 (peptide)
chain: CARYKRMVERAGNASASA
On to B41, for which the “furin cleavage Z-score” value (7.5 min) is 7.23 (active), the “furin cleavage Z-score” value (15 min) was 7.48 (active) and the “furin cleavage Z-score” value (30 min) is 6.63 (active).

B42: FS-2137 (peptide)
chain: CARERRDAGRAGNASASA
For B42, the “furin cleavage Z-score” value (7.5 min) is 9.55 (active), the “furin cleavage Z-score” value (15 min) was 10.7 (active) and the “furin cleavage Z-score” value (30 min) is 9.14 (active).

B43: HC1918 (peptide)
chain: CATTPCSGTWAGNASASA
Take B43: the “furin cleavage Z-score” value (7.5 min) is 0.438 (inactive), the “furin cleavage Z-score” value (15 min) is 1.03 and the “furin cleavage Z-score” value (30 min) is 0.941 (inactive).
